# Bioassay records as filed in PubChem BioAssay.
# Sampled rows, rich in hits. Any-hit rate of the full collection: about 4%.
# Peg3 promoter = reduces Peg3 promoter-driven luciferase expression in HeLa; 1.7% of 360,000 active; inhibition, % at 20 µM; HeLa PEG-Prom luciferase reporter, luminescence, overnight;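 active means inhibition of at least 50% at 20 µM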
# CF NFkB inh = blocks PAF-induced NF-kB reporter in cystic fibrosis cells; KKLEB NF-kB-GFP reporter, GFP fluorescence overnight; inhibition, % at 5 µM; 0.86% of 360,000 active;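 active means at least 50% inhibition at 5 µM, scaled per plate between neutral and stimulator controls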;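 further: PAF is a Pseudomonas aeruginosa culture filtrate used as stimulus; plate controls were PAF-stimulated DMSO wells for no effect and unstimulated DMSO wells for full effect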
# TWEAK-Fn14 inh = TWEAK-Fn14 signaling inhibition; TWEAK-stimulated Fn14 reporter cells, luciferase luminescence, 8 h; inhibition, % at 10 µM; 2% of 360,000 active; AID 1159606; in the data active means inhibition above about 50%
# HIF-2a inh = HIF-2a inhibition; 786-0 RCC cells HIF-2a reporter, luciferase luminescence, overnight; AID 624352; 0.72% of 360,000 active; inhibition, % at 18.8 µM;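 active means inhibition of the luminescence signal of 40% or more relative to plate controls, in a single-dose primary screen at 18.75 µM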
# TROY NFkB inh = blocks TROY-dependent signaling in reporter cells | Q293 LMP1-TROYcd NF-kB luciferase reporter, 4 h | inhibition, % at 10 µM | 0.98% of 360,000 active | AID 1347056;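 active means compounds whose plate-normalised and pattern-corrected inhibition of the luciferase reporter signal at the single screening dose is 50% or more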
# KKLEB tox = reduces viability of KKLEB cystic fibrosis airway cells; KKLEB CF airway cells viability, ATPlite luminescence, overnight; active compounds read low; cells stimulated with P. aeruginosa culture filtrate; activity change (cytotoxicity), % at 5 µM; 0.36% of 360,000 active; AID 602141;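 active means corrected activity change at or below -50% at 5 µM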
# * = called active by the depositor.
SMILES,Peg3 promoter,CF NFkB inh,TWEAK-Fn14 inh,HIF-2a inh,TROY NFkB inh,KKLEB tox
Cc1csc(NC(=O)c2cc3c(s2)-c2ccccc2OC3)n1,-183.1,-27.5,35.9,-184.6,11.4,7.3
O=[N+]([O-])c1ccc(N=Nc2ccc(O)c3ccccc23)cc1,-112.9,44.0,69.4*,-120.7,33.5,-14.0
O=C1CC(NC23CC4CC(CC(C4)C2)C3)C(=O)N1c1ccc2c(c1)OCO2 (configuration not stated),-27.9,5.3,32.9,-28.8,55.7*,-6.7
CC1=CN2C(=N)/C(=C/c3ccc(C)o3)C(=O)N=C2S1,-84.9,-1.1,65.8*,-93.4,15.5,-5.8
CC(=O)c1ccc(NC(=S)NC(C)c2ccc(Cl)cc2Cl)cc1 (configuration not stated),29.6,28.1,10.9,-11.3,56.0*,-13.1
COC(=O)c1cc(OC)cc(O)c1C(=O)c1c(O)cc(C)cc1O,5.8,-21.9,-20.8,-11.3,-13.9,15.9
COc1ccc2[nH]c(=O)c(CN(CCO)C(=O)c3cccs3)cc2c1,4.8,-5.9,9.4,10.2,-4.2,4.3
COc1ccc(-c2nnc(OCc3nc4ccccc4n3C)c3ccccc23)cc1,11.3,-0.3,-15.8,6.4,6.4,-2.9
O=C(CSc1nnnn1-c1ccccc1)Nc1ccccc1,-0.6,-3.9,-22.1,-8.1,5.1,1.7
COc1cccc(OC)c1OC(=O)C1CC(=O)N(c2ccc3c(c2)OCCO3)C1 (configuration not stated),19.5,8.9,68.0*,7.0,15.8,-1.5
CN(C)c1ccc(N/C=C/C(=O)c2ccccc2)cc1,10.8,-7.0,95.3*,-39.9,23.4,-34.7
Cc1ccc(C2CC(c3ccccc3)=NN2C(=O)CSc2nnc(-c3ccncc3)n2C)o1 (configuration not stated),0.4,-4.1,-15.8,1.1,13.9,-4.7
COc1ccccc1NC(=S)N1CCCc2ccccc21,17.0,-0.6,65.7*,17.4,53.9*,-1.1
C=C[C@]1(C)C=C2CC[C@H]3[C@@](C)(CCC[C@@]3(C)C(=O)O)[C@@H]2CC1,5.6,15.9,-16.3,13.9,31.7,-8.0
N#Cc1ccc(-c2ccc(OCC(O)Cn3nnc4ccccc43)cc2)cc1 (configuration not stated),-3.5,-17.2,37.2,-7.6,51.6*,4.7
Cc1onc(-c2ccccc2)c1C(=O)OCC(=O)Nc1ccc(OC(F)(F)F)cc1,34.4,-20.8,14.6,7.5,52.2*,-9.4
OC[C@H]1O[C@@H](c2nc3ccc(-c4nc(-c5ccc(Br)cc5)no4)cc3[nH]2)C[C@@H]1O,-182.0,-37.6,63.0*,-296.2,45.7,13.7
O=C(Nc1cc(C(F)(F)F)ccc1-n1cncn1)c1ccc(Cl)cc1,-7.8,22.4,-0.6,16.7,-2.2,-2.1
COc1ccc(-c2nc3ccc(C)cn3c2NCc2ccccc2)cc1SC1CCCCC1,32.8,21.2,43.3,-28.5,1.8,-13.5
CCN(C(=O)COC(=O)Cc1c[nH]c2ccccc12)C1CCS(=O)(=O)C1 (configuration not stated),17.9,-19.5,11.3,20.2,2.8,3.4
O=[N+]([O-])c1ccccc1S(=O)NCc1c(Cl)cccc1Cl (configuration not stated),0.8,-3.6,7.8,-2.6,54.7*,-20.5
CC12CCC(O)CC1=CCC1C2CCC2(C)C3=NN=CC3CC12 (configuration not stated),51.2*,38.1,19.4,6.7,47.3,-11.0
O=S(=O)(c1ccc(Cl)cc1)n1ccc2cccnc21,20.4,16.1,-5.0,21.8,-23.3,-15.8
CCOC(=O)c1c(NC(=O)Cc2ccccc2)sc2c1CC(C)(C)NC2(C)C,21.2,9.7,-9.6,0.6,-5.4,-21.8
COc1ccc(-c2cc3c(=O)n(CC(=O)NCCCN4CCC(N5CCCCC5)CC4)ncn3n2)cc1,-120.8,-0.1,-1.2,-60.5,-37.8,-9.4
O=C(c1ccc2oc(CCc3ccccc3)nc2c1)N1CCC(O)CC1,-208.4,-26.2,48.6,-142.0,57.5*,0.3
N#Cc1cccc2c1-c1ccccc1/C2=N/NC(N)=O,51.6*,-100.9,-21.3,29.9,-24.1,10.2
CC(Sc1nc(N)c(NC(=O)c2ccc(Br)o2)c(=O)[nH]1)C(=O)O (configuration not stated),15.8,-15.6,6.6,-2.6,-11.2,-1.0
